ClpP mod – qHTS Assay for Activators of ClpP; ATP-dependent Clp protease proteolytic subunit (Bacillus subtilis (strain 168)), P80244; purified B. subtilis ClpP, FRET peptide cleavage, 20 min; Potency, µM (doses to about 57.5 µM), without a hit: at the top dose activity change, negative = active; hit rate 1.9% among 340,000; active = well fitted falling curve with a large enough effect; inconclusive = small, poorly fitted or top-dose-only effect; inactive = no such curve, though single readings can be large or run the other way; note: potency is the fitted concentration of half-maximal effect; the source files actives as falling curves though it sought activators and does not explain the sign; nearly all actives have a fitted effect of over 65% in size
Target sequence (P80244 whole entry, looked up): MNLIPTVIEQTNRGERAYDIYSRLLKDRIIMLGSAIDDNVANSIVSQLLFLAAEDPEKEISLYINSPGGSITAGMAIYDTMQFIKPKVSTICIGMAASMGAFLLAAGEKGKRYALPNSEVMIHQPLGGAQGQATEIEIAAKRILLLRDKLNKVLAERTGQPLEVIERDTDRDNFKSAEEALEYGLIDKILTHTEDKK
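Purified B. subtilis ClpP, 10 microg/mL final in Tris/HCl pH8 with KCl, BSA, glycerol and Tween-20, cleaved an Abz/nitrotyrosine-quenched decapeptide. Fluorescence (ex 320, em 430) was read at 0 and 20 min at room temperature. Delta was normalized to 5.8 microM ADEP and DMSO/no-enzyme controls.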
D3 ag – agonists of human D3 dopamine receptor; AID 652048; hit rate 0.58% among 410,000; D3R DiscoveRx beta-arrestin cells, luminescence, 90 min; max activation, %; P35462; in the data active = max activation above about 30%; note: 0% is about no effect
Target sequence (P35462 whole entry, looked up): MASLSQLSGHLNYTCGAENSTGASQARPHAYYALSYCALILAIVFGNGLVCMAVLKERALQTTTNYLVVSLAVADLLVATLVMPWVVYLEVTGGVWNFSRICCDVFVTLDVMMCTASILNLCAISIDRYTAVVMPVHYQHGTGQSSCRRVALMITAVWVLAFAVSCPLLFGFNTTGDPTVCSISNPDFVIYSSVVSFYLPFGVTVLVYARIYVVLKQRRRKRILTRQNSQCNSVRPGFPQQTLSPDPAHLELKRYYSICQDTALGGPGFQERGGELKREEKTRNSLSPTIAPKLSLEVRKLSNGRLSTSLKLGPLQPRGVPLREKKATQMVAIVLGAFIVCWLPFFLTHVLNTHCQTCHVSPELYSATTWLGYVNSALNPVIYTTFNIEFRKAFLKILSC
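Cells at 1500/well, incubated overnight, then treated with pinned compounds (dopamine as control) for 90 min at 37 degrees C. DiscoveRx reagent added for 30 - 60 minutes at room temperature; luminescence read.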
DRD3 antagonist – blocks the human D3 dopamine receptor | P35462 | D3R cells, DiscoveRx beta-arrestin luminescence, antagonist mode; hits give low values | max response, negative = inhibition, % | hit rate 2.5% among 360,000 | AID 652054; in the data active = max response below about -50%; inconclusive = no clear call, values can overlap the other calls; note: % is set by controls: 0 for no effect and ±100 for the full control effect
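Cells expressing the human receptor were seeded at 1500 cells/well, incubated overnight at 37 degrees C in 5% CO2, then exposed to library compounds with dopamine controls for 90 minutes at 37 degrees C before luminescent detection.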
TDP1 cell CPT – growth inhibition of DT40 Tdp1-/-;hTDP1 cells with camptothecin (screen for TDP1 inhibitors); chicken DT40 Tdp1-/-;hTDP1 cells + 20 nM CPT, ATP luminescence, 48 h; Potency, µM (series often up to 46.2 µM), without a hit: top-dose activity change, negative = growth inhibition, hits mostly inhibitors; hit rate 12% among 420,000; AID 686979; note: potency is the fitted concentration of half-maximal effect; % is set by controls: 0 for no effect and ±100 for the full control effect; nearly all actives have a fitted effect of over 55% in size
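Chicken DT40 Tdp1-/- cells stably complemented with human TDP1 were seeded at 400 cells/well in medium containing 20 nM camptothecin, exposed to pin-transferred compounds, and grown at 37 °C for at least 48 hr. Viability was read as ATP luminescence.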
TDP1 cell noCPT – qHTS for Inhibitors of human tyrosyl-DNA phosphodiesterase 1 (TDP1): qHTS in cells in absence of CPT | hit rate 15% among 420,000 | DT40 Tdp1-/- hTDP1 cells, no CPT, ATP luminescence, 48 h | Potency, µM (series often up to 46.2 µM), inactives show at the highest dose activity change, negative = growth inhibition, usual class: inhibitors; note: potency is the fitted concentration of half-maximal effect; % is set by controls: 0 for no effect and ±100 for the full control effect; nearly all actives have a fitted effect of over 55% in size
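No-CPT arm: Tdp1-/-;hTDP1 DT40 cells (400/well) plus compounds, incubated ≥48 hr at 37 °C. Readout CellTiter-Glo luminescence.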
IL1B secr inh – blocks inflammasome-driven IL-1 beta release; THP-1 LPS/ATP IL-1B secretion, AlphaLISA, 16 h; hits give low values; activity change, % at 57.5 µM; hit rate 4.7% among 360,000; in the data active = activity change below about -50%; inconclusive = mostly about -30% to -49%; note: % is set by controls: 0 for no effect and ±100 for the full control effect
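THP-1 cells pretreated 1 hr with compounds (up to 57.5 uM final), then stimulated with LPS (250 ng/mL final) plus ATP (1.25 mM final); secreted IL-1B measured by AlphaLISA after 16 hr, decreased signal indicating inhibition.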
Active calls of the source: *; ? = inconclusive; . = no result given; ! = not active in a repeat; [ ] = dose if it differs, or a comment. A selection: hits, their analogues and other compounds. The true share with any hit is near 21%. Unless noted, calls come from the whole dose curve; as a rule, active = well fitted inhibition curve with a large enough effect; inconclusive = small, poorly fitted or top-dose-only effect; inactive = flat fitted curve, though single readings scatter.

SMILES | ClpP mod | D3 ag | DRD3 antagonist | TDP1 cell CPT | TDP1 cell noCPT | IL1B secr inh
C=CCNC(=S)N/N=C(\C)c1ccc(OC)cc1 | . | 6.2 | 6.9 | ? | ? | -4.9
Cc1ccsc1/C=N\NC(=O)c1cc(C(C)(C)C)[nH]n1 | ? | -15.6 | -67.2* | -24.4% | ? | -11.6
OC(c1ccccc1)(c1ccccc1)C1CCN(CCCOc2ccc3c(c2)CCCC3)CC1 | -2.9% | 5.1 | -16.7 | 4.11µM* | 5.17µM* | -115.1*
COc1ccc(-n2nc(C(=O)N3CCN(c4cccc(C)c4C)CC3)c3c4ccccc4n(C)c3c2=O)cc1 | -4.0% | -15.1 | . | -17.4% | -8.8% | .
COC(=O)[C@@H]1CCCN1Cc1ccc2c(c1)CN(Cc1coc3ccc(C)cc3c1=O)CCO2 | . | . | . | -1.3%[9.04 µM] | ? | .
CCN(C(=S)Nc1ccccc1F)C1CCCCC1 | -11.7% | 0.7 | -10.9 | ? | 23.1µM* | -7.8
Cc1nn(-c2ccc(N3CCCCC3)nn2)c(C)c1CCC(=O)NCc1ccc(OC(C)C)cc1 | -1.1% | -11.3 | . | 16.4µM* | 16.4µM* | .
CC(=O)N1CCN(Cc2nc3cc(NC(=O)c4cccs4)ccc3n2C)CC1 | . | -0.5 | -6.1 | 6.5% | -8.4% | 0.0
CC(C)NC(=O)N(C)C[C@H]1Oc2ccc(NS(=O)(=O)c3ccccc3)cc2C(=O)N([C@H](C)CO)C[C@H]1C | 0.3% | 5.4 | 0.0 | 3.0% | -7.4% | 22.4
CCn1cc(/C=C/c2cc[n+](C)cc2)c2ccccc21 | 2.7% | -7.7 | -2.7 | 0.326µM* | 1.03µM* | -7.7
Cc1cccc(N=Nc2c(C)nn(-c3ccccc3)c2N)c1C | -2.8% | -1.0 | 0.2 | ? | ? | 0.0
O=c1c(-c2cccc(Cl)c2)nc2cncnc2n1C1CC1 | . | . | . | 3.6% | 2.1% | .
CC(C(=O)NC1C=CS(=O)(=O)C1)N1C(=O)/C(=C/c2cccc(Cl)c2)SC1=S (configuration not stated) | 0.2% | -2.2 | 6.9 | 16.4µM* | -15.9% | -67.8*
COc1ccc(N(C(=O)c2ccc(Cl)cc2)S(=O)(=O)c2ccc(C)cc2)cc1 | 0.5% | 8.6 | . | ? | 23.1µM* | .
C=CCC1C=C(C)CC(CC=C)N1 (configuration not stated) | . | 4.4 | 33.7 | 1.7% | -6.8% | 16.2
CC1CCCCN1C(=O)CSc1nnc(Cc2ccccc2)n1C (configuration not stated) | 0.8% | 5.4 | 16.8 | 1.1% | 1.4% | 7.0
O=C(NC(C(=O)N/N=C/c1ccccc1)c1n[nH]c(=O)c2ccccc12)c1ccccc1 (configuration not stated) | -0.9% | -1.2 | 1.3 | -5.4% | 0.1% | 7.0
COc1ccc(/C=N/NC(=O)c2cccc(Br)c2)cc1COc1ccccn1 | . | -11.6 | -25.6 | 1.3% | -2.8% | 18.7
CCOc1ccccc1C(=O)Nc1ccc2nc(N3CCN(c4ncccn4)CC3)cc(C)c2c1 | -4.5% | 12.2 | 3.2 | 18.4µM* | 9.2µM* | ?
CCN(CC)C(=O)[C@H]1CC(CC(=O)NCC23CC4CC(CC(C4)C2)C3)C(=O)N2CCc3c([nH]c4ccccc34)[C@]12C (some centres not stated) | 1.2% | 7.9 | 1.7 | 16.4µM* | 8.2µM* | ?
COc1cc([N+](=O)[O-])ccc1NC(=O)COC(=O)CCS(=O)(=O)c1ccc(C)cc1 | -3.9% | 0.3 | 0.5 | -6.6% | ? | -4.4
CCOc1ccc(C2NC(=O)Cc3cc(OC)c(OC)cc32)cc1 (configuration not stated) | . | 10.0 | 55.0 | 1.5% | -24.7% | 12.5
COc1ccc(C2CC(O)(c3ccccc3)Oc3cc(OC)c(OC)c(OC)c32)cc1 (configuration not stated) | -1.3% | 6.1 | 8.6 | ? | ? | -0.3
CCC(Cn1nnc2ccccc2c1=O)NC(=O)Nc1ccc(C)c(C)c1 (configuration not stated) | 1.6% | -19.9 | . | ? | ? | .
CCCC(=O)Nc1c(-c2ccccc2Cl)c(=O)c2ccccc2n1C | -15.0% | 1.8 | 10.2 | ? | 7.7% | -11.8
SMILES | ClpP mod | D3 ag | DRD3 antagonist | TDP1 cell CPT | TDP1 cell noCPT | IL1B secr inh
CCOC(=O)Cc1ccc(Nc2nc(NCc3ccccc3)nc3ccsc23)cc1 | -9.5% | 12.2 | 96.0 | 23.1µM* | 14.6µM* | -2.6
CCOC(=O)N1CCN(C(=O)CSc2nnc(-c3cc(OC)ccc3OC)o2)CC1 | -11.2% | 0.7 | 1.5 | 14.6µM* | 20.6µM* | -1.4
Cc1ccc(-c2noc(CN(C(=O)c3ccc(C(C)(C)C)cc3)C(C)C)n2)cc1 | -2.7% | -1.4 | . | ? | ? | .
CC(C)NS(=O)(=O)c1cc(C(F)(F)F)ccc1/C=C/C(=O)O | -0.2% | . | . | ? | ? | .
CCCCn1c2nc3ccccc3nc2c2c(=O)n(C(C)CC)cnc21 (configuration not stated) | ? | 22.8 | -18.1 | 10.3µM* | 23.1µM* | ?
C[C@@H]1C=C[C@](Cc2ccccc2)(C(=O)NCC2CC2)N1C(=O)c1ccccc1 | 0.5% | 2.4 | -2.2 | 18.4µM* | 9.2µM* | 7.7
CCOC(=O)CSc1nnc(NC(=O)CCc2ccccc2)s1 | -2.3% | 3.8 | -8.3 | -3.8% | 0.5% | 9.9
COCCNc1nc(NCCNC(C)=O)c2sc(-c3ccccc3)cc2n1 | 4.0% | -5.4 | -25.1 | ? | ? | .
COC(=O)CSc1nc(C)cc(C)c1C#N | . | -6.0 | 7.1 | -4.8% | -5.5% | -10.7
CN1Cc2cccc3c2C(Cc2ccccc2S3)C1 (configuration not stated) | 1.2% | -8.7 | -64.1* | ? | ? | 33.3
Cc1cc(C)cc(NC(=O)CCc2c(C)nc3c4cccnc4nn3c2C)c1 | 3.9% | -7.3 | . | -25.7% | 18.4µM* | .
O=C(CCN1Cc2ccccc2OC(c2ccccc2F)C1)N1CCC(N2CCCC(O)C2)CC1 (configuration not stated) | . | . | . | 2.0%[9.04 µM] | -21.3% | .
NC(=O)c1ccsc1NC(=O)COC(=O)Cc1c[nH]c2ccccc12 | -3.6% | 22.4 | 10.4 | ? | 16.4µM* | 5.6
CN(C)c1ccc(O)c2c1C[C@H]1C[C@H]3[C@H](N(C)C)C(=O)C(C(N)=O)=C(O)[C@@]3(O)C(=O)C1=C2O | . | 73.3*! | . | 6.51µM* | 21.1µM*! | .

Compound activity deposited in PubChem by National Center for Advancing Translational Sciences (NCATS).
